Screens from PubChem.
Peg3 prom inh: inhibitors of Peg3 promoter. HeLa PEG-Prom luciferase reporter, luminescence, overnight. 360,000 tested, 1.7% active. AID 588405. inhibition, % at 20 µM;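 active = inhibition of at least 50% at 20 µM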
KKLEB cytotox: reduces viability of KKLEB cystic fibrosis airway cells; KKLEB CF airway cells viability, ATPlite luminescence, overnight; active compounds read low; cells stimulated with P. aeruginosa culture filtrate; activity change (cytotoxicity), % at 5 µM; 360,000 tested, 0.36% active;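 active = corrected activity change at or below -50% at 5 µM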
TRPM1 prom inh: MITF TRPM1 promoter inhibition in SK-MEL-5 cells. SK-MEL-5 TRPM1 promoter luciferase, 24 h. inhibition, % at 12.5 µM. 330,000 tested, 0.83% active;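 active = mean inhibition across replicates of 60% or more, whatever share of single replicates reaches that level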
HIF-2a inh: blocks HIF-2a reporter activity | 786-0 RCC cells HIF-2a reporter, luciferase luminescence, overnight | inhibition, % at 18.8 µM | 360,000 tested, 0.72% active | AID 624352;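 active = inhibition of the luminescence signal of 40% or more relative to plate controls, in a single-dose primary screen at 18.75 µM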
Shn3 3UTR inh: Schnurri-3 reporter inhibition in Clone20 osteoblasts; Clone20 osteoblast Shn3 3'UTR firefly luciferase, 24 h; inhibition, % at 12.5 µM; AID 588674; 360,000 tested, 0.52% active;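 active = mean inhibition of at least 75% with every replicate also reaching 75%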;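 also: 0% = median of neutral control wells and 100% = pilot-screen positive control compound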
CF NFkB inh: inhibitors of cystic fibrosis induced NF-kB; KKLEB NF-kB-GFP reporter, PAF-induced, GFP fluorescence overnight; inhibition, % at 5 µM; 360,000 tested, 0.86% active;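 active = at least 50% inhibition at 5 µM, scaled per plate between neutral and stimulator controls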;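 also: PAF is a Pseudomonas aeruginosa culture filtrate used as stimulus; plate controls were PAF-stimulated DMSO wells for no effect and unstimulated DMSO wells for full effect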
Mdm2 MdmX conf: Mdm2/MdmX (human) interaction inhibition, confirmed. SaOS-2 split-luciferase Mdm2/MdmX complementation, luminescence. 740 tested, 99% active. inhibition, % at 8 µM. shares compounds with HIF-2a inh;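 active = mean inhibition of the luminescence signal across two replicates at or above 26 percent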
Target sequence (O15151 whole entry, looked up): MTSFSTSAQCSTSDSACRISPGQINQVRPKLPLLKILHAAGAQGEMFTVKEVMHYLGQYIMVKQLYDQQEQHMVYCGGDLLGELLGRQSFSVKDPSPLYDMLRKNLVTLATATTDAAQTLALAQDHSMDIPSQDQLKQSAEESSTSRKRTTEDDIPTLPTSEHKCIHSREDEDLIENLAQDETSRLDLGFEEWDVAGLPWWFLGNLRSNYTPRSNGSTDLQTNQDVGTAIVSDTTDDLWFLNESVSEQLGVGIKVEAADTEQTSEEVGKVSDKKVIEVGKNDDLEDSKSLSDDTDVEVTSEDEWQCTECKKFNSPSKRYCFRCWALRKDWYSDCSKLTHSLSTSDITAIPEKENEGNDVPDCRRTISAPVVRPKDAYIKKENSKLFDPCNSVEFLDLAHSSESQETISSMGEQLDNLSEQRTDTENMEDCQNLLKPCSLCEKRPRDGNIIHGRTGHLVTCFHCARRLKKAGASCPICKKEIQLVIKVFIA
Target sequence (Q00987 whole entry, looked up): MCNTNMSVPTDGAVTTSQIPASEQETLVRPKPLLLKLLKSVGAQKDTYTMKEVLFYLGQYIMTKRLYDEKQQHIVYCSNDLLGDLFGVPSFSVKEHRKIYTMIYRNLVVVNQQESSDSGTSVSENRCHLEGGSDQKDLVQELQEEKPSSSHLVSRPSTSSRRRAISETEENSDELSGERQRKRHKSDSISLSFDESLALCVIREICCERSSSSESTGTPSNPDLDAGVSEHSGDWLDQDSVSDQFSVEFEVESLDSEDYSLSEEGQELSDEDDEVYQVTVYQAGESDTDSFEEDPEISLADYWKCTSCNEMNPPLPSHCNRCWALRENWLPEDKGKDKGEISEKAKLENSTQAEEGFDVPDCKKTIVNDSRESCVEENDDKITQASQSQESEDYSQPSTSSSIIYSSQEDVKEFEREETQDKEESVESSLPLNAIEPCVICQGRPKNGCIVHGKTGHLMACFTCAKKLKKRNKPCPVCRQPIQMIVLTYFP
HIF-2a conf: confirmation of HIF-2a inhibitors; 786-0 RCC cells, HIF-2a luciferase reporter luminescence, overnight; shares compounds with HIF-2a inh; 1,800 tested, 56% active; AID 651580; inhibition, % at 18.8 µM;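 active = mean inhibition across four replicates of at least 40 percent at the single tested concentration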
HIF-1a counter: counter-screen for HIF-2a inhibitors: HIF-1a inhibition in MiaPaCa-2 cells; MiaPaCa-2 HIF-1a luciferase reporter, desferoxamine, overnight; AID 651589; inhibition, % at 18.8 µM; 1,800 tested, 72% active; shares compounds with HIF-2a inh;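 active = mean inhibition of the reporter signal across four replicates at the single tested dose of 50% or more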
* marks the source's active call; other numbers are inactive results; / = not tested or not shown. Sampled rows, rich in hits. Any-hit rate of the full collection: about 2.8%.

SMILES | Peg3 prom inh | KKLEB cytotox | TRPM1 prom inh | HIF-2a inh | Shn3 3UTR inh | CF NFkB inh | HIF-2a conf | HIF-1a counter | others
COc1ccc(C2(c3ccc(OC)cc3)NC(=O)N(CC(=O)Nc3ccccc3C(F)(F)F)C2=O)cc1 | 7.0 | 5.5 | -3.7 | 14.1 | 16.8 | -1.4 | / | /
O=C(Oc1ccc(Cl)c2cccnc12)N1CCOCC1 | -0.3 | -1.1 | -0.7 | 5.3 | -1.0 | 2.6 | / | /
Cc1ccccc1NC(=O)c1cccc(C(=O)Nc2ccccc2C)n1 | 7.8 | -10.6 | 1.4 | 20.2 | 13.2 | -31.3 | / | /
O=C(Nc1ccccc1-c1nc2ccccc2[nH]1)c1ccc(N2C(=O)CCC2=O)cc1 | 21.7 | -25.8 | 9.4 | 44.8* | 8.8 | 19.2 | -22.5 | 9.9
COc1ccc(N2CCN(C(=O)C3CCN(C(=O)c4cccc(Cl)c4)CC3)CC2)cc1 | -19.1 | -1.4 | -7.1 | -3.0 | 12.6 | -7.5 | / | /
S=C(Nc1ccccc1)Nc1ccc2cn[nH]c2c1 | -288.1 | -15.5 | -38.9 | -272.7 | -68.2 | 34.9 | / | /
O=C(Nc1cccc(Cl)c1)c1cc(N=Nc2ccc([N+](=O)[O-])cc2Cl)ccc1O | 79.0* | -32.3 | 41.5 | -83.9 | 1.9 | 76.2* | / | / | Mdm2 MdmX conf=95.5*
CC(=O)Nc1ccc(-c2ccnc3c2CC(C(=O)NCC2CC2)O3)cc1 (stereo not drawn) | 8.5 | -19.4 | / | 9.1 | 6.0 | 3.9 | / | /
OC[C@@H](O)[C@H](O)C(/C=N/Nc1ccccc1)=N\Nc1ccccc1 | -24.7 | -1.8 | 4.5 | -31.3 | -29.6 | -0.9 | / | /
O=C(N/N=C/c1ccc([N+](=O)[O-])s1)c1ccccc1 | 1.1 | 39.7 | 105.0* | 51.1* | 32.1 | -34.6 | 49.0* | 67.5*
COc1cc(NC(=O)c2ccccc2)c(OC)cc1NC(=O)CN1CCN(c2ccccn2)CC1 | 15.1 | 3.8 | -0.8 | -14.6 | 3.8 | 5.2 | / | /
C=CCn1c(Sc2ncc([N+](=O)[O-])s2)n[nH]c1=O | 102.2* | 16.8 | 82.1* | 92.5* | 5.2 | 14.5 | / | / | Mdm2 MdmX conf=102.7*
CC(C)(C)C(=O)CN1C(=O)NC2(CCCc3ccccc32)C1=O (stereo not drawn) | 20.3 | 7.5 | -2.4 | 20.9 | -10.7 | -6.5 | / | /
CCCOc1ccc(C(=O)C(c2ccccc2)N2CCOCC2)cc1 (stereo not drawn) | 8.4 | -13.8 | -1.9 | 1.9 | -9.5 | 18.6 | / | /
Cc1nnc(NC(=O)c2nc(S(=O)(=O)Cc3ccccc3)ncc2Cl)s1 | 110.5* | -30.8 | 34.6 | 64.3* | 91.5* | 82.7* | 8.9 | 105.9*
Cn1cc(CNCc2ccc(OC(F)(F)F)cc2)c(-c2ccc3c(c2)OCCO3)n1 | -87.6 | -4.2 | -17.1 | 4.6 | / | 2.7 | / | /
COc1ccc(C)cc1Nc1n[n+](-c2ccccc2)c(-c2c(Cl)cccc2Cl)s1 | / | / | / | / | / | / | / | / | Mdm2 MdmX conf=98.0*
CCC(OC(=O)c1ccc(S(C)(=O)=O)c([N+](=O)[O-])c1)C(=O)NC1C2CC3CC(C2)CC1C3 (stereo not drawn) | 96.4* | -74.2* | / | 81.1* | 96.1* | 103.6* | 18.0 | 104.5*
CC(OC(=O)CCCSc1nc2ccccc2s1)C(=O)NC(N)=O (stereo not drawn) | 22.5 | 3.1 | 6.8 | 49.6* | -5.9 | -5.1 | 84.5* | 62.6*
Cc1csc(NC(=O)CCc2c(C)nc3cc(-c4ccc(Cl)cc4)nn3c2C)n1 | -4.4 | -4.8 | 54.5 | 81.0* | 59.3 | 1.3 | 92.1* | 54.5*
COc1ccc(NC(=O)N(C)[C@H]2C[C@H]3c4[nH]c5ccc(-c6ccc(OC)cc6)cc5c4CCN3C(=O)[C@H]2[C@H](C)O)cc1 | 45.7 | -5.6 | / | -52.1 | 9.8 | 12.6 | / | /
CC(=O)c1c(C)[nH]c(C(=O)Nc2ccc(C)cn2)c1C | 48.7 | 5.3 | 45.4 | 45.8* | 38.6 | -24.7 | 60.4* | 56.4*
